# From PubChem BioAssay
# NPC1 prom act: NPC1 promoter activation | Huh7 NPC1 promoter luciferase reporter, 24 h | Potency, µM (series often up to 9.22 µM), without a hit: top-dose activation, most hits filed as activators | 2.4% of 320,000 active | AID 485313; further: % of control where 0% means no effect; nearly all actives have a fitted effect of over 60% in size
#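 Quantitative HTS used a cell-based reporter: Huh7 cells stably bearing the NPC1 promoter upstream of luciferase were treated with compounds for 24 h, and promoter activation was read as luminescence.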
# ELG1 repair inh: blocks ELG1-dependent DNA repair in HEK293T cells; HEK293T ELG1-luciferase reporter, luminescence, 16 h; DNA damage induced by 5-fluorouridine; Potency, µM (doses to about 46.1 µM), without a hit: top-dose activity change, negative = inhibition, hits mostly inhibitors; 2.3% of 330,000 active; AID 504467; further: on the % scale 0 is the no-effect control and ±100 the full control effect; nearly all actives have a fitted effect of over 55% in size
#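 DMSO vehicle served as the neutral condition. Each well held 2,000 cells given 5-fluorouridine plus compound; after 16 hr at 37 °C/5% CO2, ONE-Glo was added and luciferase measured 30 min later.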
# FLuc counter: firefly luciferase modulation, counter-screen for miR-21 project. P08659. purified FLuc, Km substrates, luminescence inhibition. Potency, µM (doses to about 57.5 µM), for inactives: at the highest dose activity change, negative = inhibition, most hits filed as inhibitors. 6.9% of 360,000 active;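 further: plate controls were vehicle for no effect and reference inhibitor for full effect; nearly all actives have a fitted effect of over 55% in size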
# Target sequence (P08659 whole entry, looked up): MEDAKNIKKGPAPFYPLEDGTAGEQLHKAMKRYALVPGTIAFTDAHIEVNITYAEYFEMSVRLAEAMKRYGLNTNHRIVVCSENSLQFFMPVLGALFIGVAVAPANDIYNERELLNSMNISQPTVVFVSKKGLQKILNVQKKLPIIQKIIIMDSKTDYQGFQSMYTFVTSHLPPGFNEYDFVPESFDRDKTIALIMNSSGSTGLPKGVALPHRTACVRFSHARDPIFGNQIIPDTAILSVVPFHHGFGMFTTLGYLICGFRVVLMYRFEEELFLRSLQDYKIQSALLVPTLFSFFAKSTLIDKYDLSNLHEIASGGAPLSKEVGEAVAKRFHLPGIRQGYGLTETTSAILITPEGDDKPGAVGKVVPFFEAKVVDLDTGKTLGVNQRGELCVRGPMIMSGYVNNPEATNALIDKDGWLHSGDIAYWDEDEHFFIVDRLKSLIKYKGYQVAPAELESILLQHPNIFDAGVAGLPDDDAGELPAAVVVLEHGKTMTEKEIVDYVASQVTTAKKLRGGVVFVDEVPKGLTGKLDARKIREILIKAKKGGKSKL
#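 Purified P. pyralis luciferase, 10 nM final, with Km-level 10 uM D-luciferin and 10 uM ATP in 50 mM Tris acetate pH 7.5, 10 mM Mg acetate, 0.01% Tween-20, 0.05% BSA; 6-point qHTS titration about 60 µM downward; luminescence read.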
# ELG1 genotoxic: induces genotoxicity in HEK293T cells with luciferase-tagged ELG1; Potency, µM (doses to about 46 µM), inactives show at the highest dose activity change, positive = activation, usual class: activators; AID 504466; 1.3% of 330,000 active; HEK293T ELG1-luciferase reporter, luminescence, 16 h; further: % of control where 0% means no effect; nearly all actives have a fitted effect of over 60% in size
#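 16 hr compound incubation (37 °C, 5% CO2) of HEK293T cells carrying luciferase-tagged ELG1; luciferase then measured by ONE-Glo luminescence after 30 min at RT.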
# SMN2 splice enh: increases expression of the SMN2 splice variant | 2.8% of 210,000 active | HEK293 SMN2-luciferase splicing reporter, luminescence, 30-36 h | Potency, µM (titrated, usually from 46.1 µM), inactives show at the highest dose activity change, positive = activation, most hits filed as activators; further: % of control where 0% means no effect; nearly all actives have a fitted effect of over 55% in size
#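 qHTS luciferase splicing reporter: luminescence rises when SMN2 exon 7 is included in transfected HEK293 cells. Compound exposure lasted 30-36 h at 37C, with 4.5 mM final sodium butyrate as control, followed by a ONE-Glo read.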
# Rab9 promoter act: activators of Rab9 promoter | 2.8% of 320,000 active | Huh7 Rab9 promoter-luciferase reporter, luminescence, 24 h | AID 485297 | Potency, µM (doses to about 9.22 µM), for the others: top-dose activation, negative = inhibition, actives largely listed as activators; further: % of control where 0% means no effect; nearly all actives have a fitted effect of over 60% in size
#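 Huh7 cells stably carrying a Rab9 promoter-luciferase reporter, 1500 cells per well in OP-MEM I with 10% FBS, treated with compound 24 hours at 37C. Luciferase activity read by luminescence after 10 minutes with Amplite reagent.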
# * hit, by the source's call; ? = inconclusive; . = no result given; [ ] = another dose, or the depositor's remark. In the library only some 9.4% were active in any assay of this set; here they are far more common. The call rests on the fitted dose curve; in most records, active means well fitted curve in the direction sought with a large enough effect; inconclusive means small, poorly fitted or top-dose-only effect, or another doubt; inactive means no such curve, though single readings can be large; an effect the other way counts as inactive or inconclusive. Potency means the concentration at half of the fitted maximal effect.
SMILES,NPC1 prom act,ELG1 repair inh,FLuc counter,ELG1 genotoxic,SMN2 splice enh,Rab9 promoter act
COc1cccc(C(=O)NNC(=S)NC2CCCCC2)c1,?,?,?,11%,?,2.2µM*
C(=C\c1ccco1)/c1nc2ccccc2[nH]1,3.5µM*,?,1.9µM*,?,.,0.63µM*
Cc1ccc(-c2cn3cccnc3n2)cc1NC(=O)Cc1ccccc1,.,.,-1%,.,.,.
COc1ccc(CNC(=O)Nc2ccc(C)cc2)cc1,25%,?,-2%[2.3 µM],9%,?,25%
CC1(C(=O)N2CC3(CC(c4cccc(NC(=O)COc5ccc(Cl)cc5)c4)=NO3)C[C@@H]2C(N)=O)CC1 (some centres undefined),3%,?,21µM*,-6%,.,0%
COc1cccc(C(=O)Nc2nnc(SCC(=O)NC3CC3)s2)c1,?,?,5.4µM*,?,.,?
O=C(NCCc1ccccc1)c1ccc(Cn2c(SCc3ccc(F)cc3)nc3cccnc32)cc1,.,.,4.8µM*,.,.,.
COCCn1c(C)cc(C(=O)CSc2nc3ccccc3s2)c1C,0.35µM*,?,0.54µM*,?,-77%,0.5µM*
Brc1ccc(-c2cn3c(n2)SCC3)cc1,1.1µM*,?,5.4µM*,10µM*,10µM*,0.71µM*
COc1ccc(-c2n[nH]c3c2C(c2ccc(Cl)cc2Cl)NC3=O)cc1 (centres undefined),.,.,?,.,-19%,.
COc1cc(C(=O)OCC(=O)NCc2ccc(F)cc2)cc(NC(=O)c2cccs2)c1OC,2%,21µM*,?,0%,-14%,-1%
CCOc1ccc(NC(=O)CCc2c(C)nc3cc(-c4ccccc4OC)nn3c2C)cc1,.,.,-9%,.,-3%,.
CCNC(=S)SCCOc1ccccc1C,0%,4%,?,-1%,-10%,3%
Cc1oc(-c2ccc(Cl)cc2)cc1C(=O)O,?,?,11µM*,12%,.,?
N#Cc1ccc(CS(=O)(=O)c2nnnn2-c2ccccc2)cc1,.,.,.,.,7%,.
c1ccc(Nc2nc(-c3cccnc3)cs2)nc1,1µM*,?,1.5µM*,?,11µM*,0.56µM*
CC1=C(C(=O)Nc2ccccc2)C(c2ccccc2C)n2nc(SCC(=O)c3ccc(C)cc3)nc2N1 (centres undefined),.,.,-7%,.,.,.
O=C(CCCOc1ccccc1)N1CCc2ccccc2C1,29%,?,24µM*,21µM*,13µM*,23%
COc1ccc(NC2=C(C)C(=O)CC2)cc1,-4%,?,3%,18µM*,?,1%
C=CCc1ccc(OCc2ccc(C(=O)Nc3ccc(NC(C)=O)cc3)o2)c(OC)c1,1.1µM*,?,?,12%,2.8µM*,0.4µM*
COc1cc(NC(=O)c2cc(S(=O)(=O)N3CCCCC3)ccc2N2CCOCC2)cc(OC)c1,0%,?,0%,2%,.,-5%
COc1ccc(/C=N/NC(=O)c2cccc(C(=O)N/N=C/c3ccc(OC)cc3)n2)cc1,15%,15%,0.3µM*,?,.,25%
O=C(NCc1ccccc1)C(=O)Nc1c2c(nn1-c1ccccc1)CSC2,.,.,-2%,.,.,.
CC(=O)Nc1ccc(S(=O)(=O)Nc2cccc(-c3ccc(N4CCCCCC4)nn3)c2)cc1,.,.,4.8µM*,.,.,.
COc1cc(-c2nc(Cn3nnc(C(=O)Nc4cccc(Cl)c4)c3C)c(C)o2)cc(OC)c1OC,.,.,-1%,.,6%,.
SMILES,NPC1 prom act,ELG1 repair inh,FLuc counter,ELG1 genotoxic,SMN2 splice enh,Rab9 promoter act
CCOC(=O)c1c(C)[nH]c(C)c1S(=O)(=O)NCC(=O)N1CCN(c2cccc(C)c2)C(C)C1 (centres undefined),.,.,-2%,.,.,.
CCOc1ccc(C(=O)Nc2onc3c2CCCC3)cc1,.,.,0.3µM*,.,2.8µM*,.
O=C(O)CN1C(=O)/C(=C/c2ccccc2Cl)Oc2ccccc21,-4%,3%,?,-3%,.,-1%
COc1ccc2ccccc2c1/C=N/NC(=O)c1cccc([N+](=O)[O-])c1,2%,-5%,-1%,0%,.,-6%
C[n+]1c2n(c3ccccc31)N=C(c1ccc(-c3ccccc3)cc1)CS2,-25%,?,3%,-9%,.,-28%
O=C(Nc1cccc(F)c1)c1ccc(-c2ccccc2)s1,.,.,2.1µM*,.,16%,.
CC1=C(C(=O)Nc2cccc(C(=O)NCc3ccccc3C)c2)SCCO1,-2%,-16%,-8%,-4%,.,1%
CNC(=S)SCCOc1ccc(C)cc1,1%,9%,15µM*,0%,16%,4%
CCCCn1c(CNC(=O)C23CC4CC(CC(C4)C2)C3)nnc1SCC(=O)Nc1ccccc1,.,.,-11%,.,-4%,.
Nc1nc2c(nc(Br)n2C2O[C@H]3COP(=O)(O)O[C@@H]3C2O)c(=O)[nH]1 (some centres undefined),.,.,.,.,-2%,.
O=C(Cc1cccc2ccccc12)N/N=C/c1ccc2cccc(O)c2n1,-1%,-6%,?,-6%,.,-6%
COc1cccc(NC(=O)Nc2nc(SC(C)(C)C)ns2)c1,17%,0%,11µM*,2%,.,8%
Cc1c(-c2nsc(NC(=O)c3cccs3)n2)nnn1-c1ccc(Br)cc1,.,.,2%,.,.,.
O=C(NCc1cccnc1)c1cc(Sc2ccc(F)cc2F)nc2ccccc12,-12%,21µM*,0%,-8%,-71%,-12%
O=C(Nc1cccn2ncnc12)c1ccc(Cl)cc1,24%,?,-14%,-5%,.,18%
Cc1ccc2c(c1)COc1c3ccc(C(=O)N[C@@H](CO)C(C)C)cc3nn1-2,1.8µM*,?,6.7µM*,?,.,3.5µM*
Cn1nc(C(=O)Nc2ccccc2N2CCCC2)c2ccccc2c1=O,8%,?,-1%,-19%,.,0%
Cc1ccc(C2=Nc3ccccc3N(CC(=O)NCc3ccc(Cl)cc3)C(=O)C2)cc1C,.,.,-11%,.,.,.
N#Cc1cccc(NC(=O)CSc2nnc(-c3n[nH]c4ccccc34)o2)c1,?,?,-15%,20%,13µM*,?
Cc1cc(C(=O)N/N=C2\CC(=O)CC(C)(C)C2)c(C)n1-c1ccccc1,0%,-8%,-18%,1%,-49%,-3%
COc1cc(C(=O)Nc2ccc(C)cn2)ccc1OCC(=O)N1CCOCC1,2%,?,17µM*,7%,.,2%
Cc1ccc(/C=C/C(=O)NC2=NCCS2)cc1,?,?,1.3µM*,2.9µM*,0.5µM*,0.5µM*
COc1ccc(/C=N\n2nnc3ccccc32)cc1,0.32µM*,?,0.19µM*,?,0.79µM*,0.22µM*
CN1CCN(c2ccc(-c3cccc(NC(=O)COc4ccccc4)c3)nn2)CC1,1.6µM*,?,1.5µM*,2.6µM*,.,1.6µM*
COc1c(Cl)cccc1-c1cn2ccc(C)cc2n1,1.3µM*,?,0.67µM*,?,.,0.56µM*
